Results as given in PubChem BioAssay AID624305 (National Center for Advancing Translational Sciences (NCATS), 2012).
Inconclusive results are not listed. Calls of active or inactive are those of the source. Calls follow the shape of the dose curve; as a rule, active = well fitted activation curve with a large enough effect; inconclusive = small, poorly fitted or top-dose-only effect; inactive = no such curve, though single readings can be large or run the other way.

test: qHTS assay for re-activators of p53 using a Luc reporter: Hit Validation; settings: p53-responsive luciferase reporter cells, luminescence, H1299 line expressing heat-sensitive Ala138Val p53; series mostly up to 46.1 µM; also: nearly all actives have a fitted effect of over 75% in size; as to activation: 0% is about no effect
Summary of the method: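 H1299 (p53-null) cells stably carrying p53-A138V and a BP100-luciferase reporter, 1000 cells/well, treated 24 h at 37 deg C. Compounds at several concentrations, 1:5 dilution; nocodazole control; luminescence read after 10 min with detection reagent.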
Potency is read from the fitted curve at half-maximal effect.

Potency, active:
Oc1[nH]c2ccccc2c1C=Nc1ccc2c(c1)OCCO2 0.326 µM
Cc1ccc2c(c1)sc1nc(=O)n(-c3cccc(Cl)c3)c(=O)n12 8.2 µM
Cc1ccc(-c2cc3nc(C)cc(NCc4ccco4)n3n2)cc1 7.31 µM
CCCCn1c(/C=N/Nc2nc3ccccc3[nH]2)nc2ccccc21 23.1 µM
Cc1ccc(NC(=O)/C(Cl)=C/c2ccccc2)cc1C 2.06 µM
Cc1c(/C(O)=C2/C(=O)C(=O)N(Cc3cccnc3)C2c2cccs2)cnn1-c1ccccc1 (stereo unspecified) 8.2 µM
O=C(N/N=C1\CCc2ccccc21)c1ccccc1O 1.03 µM
Cc1c(C(=O)N2CCc3ccccc32)oc2c1C(=O)CC(C)(C)C2 4.11 µM
COc1ccccc1-c1nc(-c2ccc(Br)o2)no1 0.366 µM
CC(C)C(=O)OCC(=O)Nc1ccc(N=Nc2ccccc2)cc1 5.8 µM
CCCOc1ccc(-c2cc3onc(-c4ccccc4)c3c(=O)n2C)cc1 5.8 µM
Cc1cc(C(=O)Cn2nnc3ccccc3c2=O)c(C)n1Cc1cccs1 0.259 µM

Potency, inactive:
COc1ccc(/C(O)=C2/C(=O)C(=O)N(CCN3CCOCC3)C2c2ccccn2)cc1 (stereo unspecified)
O=C(Nc1ccc(-c2nc3cc(Cl)ccc3c(=O)o2)cc1)c1ccco1
CC(C)N1C(=O)CN(C2CCCCCC2)C(=O)C1c1ccccc1F (stereo unspecified)
Cc1ccccc1-c1noc(N)c1C#N
C/C(=C\COc1ccc2ccc(=O)oc2c1)CC[C@@H](O)C(C)(C)O
CN1CC(C(=O)Nc2ccc(F)c(Cl)c2)CC1=O (stereo unspecified)
Cc1nn(-c2ccccc2)c(N2CCCC2)c1/C=N/NC(=O)c1cc(-c2ccccc2)nc2ccccc12
Cc1cccc(C)c1Nc1c(-c2ccccn2)nc2ccccn12

activation, inactive:
Cc1noc(C)c1C(=O)Nc1nc(-c2ccc(F)cc2)cs1 -25% [at 9.22 µM]
